High-throughput results deposited in PubChem by several laboratories.
Only some compounds are listed: those with a hit (about 2.2% of all), similar ones and a draw of the others.
PLC-gamma1 inh = PLC-gamma1 (human) inhibition, primary screen; actives 0.84% (n = 370,000); purified PLC-gamma1, fluorogenic substrate, fluorescence; P19174; inhibition, % at 12.2 µM; AID 720700
Cardio protect = myocardial damage modulation in H9c2 cells; AID 588492; H9c2 cardiomyocytes, H2O2 injury protection, ATPLite, 2 h; actives 0.63% (n = 360,000); protection from H2O2 cell death, % at 20 µM;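 active = compounds giving at least 50% protection of heart cells from peroxide-induced death in the single-dose screen, raw or plate-pattern-corrected value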;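 note: 0% = DMSO wells with peroxide and 100% = DMSO wells without peroxide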
PLC-beta3 inh = PLC-beta3 (human) inhibition, primary screen; inhibition, % at 12.2 µM; Purified PLC-beta3, fluorogenic substrate, fluorescence; actives 0.18% (n = 370,000); Q01970; AID 720704; in the data active = inhibition above about 11%;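 note: 0% = median of compound wells on plate and 100% = full blocker control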
FAS TE block = FAS thioesterase (human) inhibition; P49327; recombinant FAS-TE, OMFH fluorogenic substrate, fluorescence endpoint; inhibition, % at 15 µM; actives 0.67% (n = 360,000); AID 602261;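 active = compounds whose normalised, plate-corrected inhibition of enzyme fluorescence in the single-dose primary screen is 50% or more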;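 note: 0% = DMSO with enzyme and 100% = substrate without enzyme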
PLCg1 ctr = counter-screen for PLC-beta3 inhibitors: inhibitors of human PLC-gamma1. actives 3.1% (n = 3,300). purified PLC-gamma1, fluorogenic substrate, fluorescence. inhibition, % at 12.3 µM. shares compounds with PLC-gamma1 inh
PLCb3 confirm = confirmation of human PLC-beta3 inhibitors. purified PLC-beta3, fluorogenic substrate fluorescence. inhibition, % at 12.3 µM. actives 1% (n = 3,300). shares compounds with PLC-gamma1 inh; in the data active = inhibition above about 11%
An asterisk follows results filed as active; x = no result shown; ! = a repeat was not active. Cut-off read from the data, not from the text of the source, unless noted: active = inhibition above about 9.5%; inactive = the rest.

SMILES	PLC-gamma1 inh	Cardio protect	PLC-beta3 inh	FAS TE block	PLCg1 ctr	PLCb3 confirm
CCOc1ccc(S(=O)(=O)N2CCC(C(=O)N3CCCC3)CC2)cc1C	10.6*	-12.7	2.6	2.0	3.3	2.4
O=C1c2cccnc2C(=O)N1c1cccc([N+](=O)[O-])c1	16.3*	0.2	-0.1	-4.3	-2.3	-3.2
Cc1c(C(=O)NCc2cccnc2)sc2ncn(CC(=O)N3CCCCC3C)c(=O)c12 (stereo unspecified)	10.6*	-0.5	2.5	-4.9	-5.9	-4.5
Cc1cccc(NC(=O)c2cc([N+](=O)[O-])ccc2N2CCOCC2)c1C	3.8	-0.6	-0.2	18.5	x	x
CCOc1ccc(S(=O)(=O)N2CCCCC2)cc1NC(=O)CCNC(=O)c1ccco1	5.3	-3.8	-4.9	-8.2	x	x
COc1ccc(NC(=O)Nc2cccc3c2O[C@@H](CN(C)CC2CCCCC2)[C@@H](C)CN([C@H](C)CO)C3=O)cc1	1.1	-2.8	2.3	-6.6	x	x
C[C@H]1CCC(=O)N([C@H](COc2ccccc2)Cc2ccccc2)CC1	11.0*	-3.1	2.1	14.6	-8.6	-3.0
COc1ccc(NS(=O)(=O)c2cccc(C(=O)NCCCn3ccnc3)c2)cc1	10.8*	-2.1	3.4	-4.8	-4.0	-7.0
COc1ccccc1NC(=O)c1cc2c(cc1Cl)N1CCCCCC1=NS2(=O)=O	12.2*	-4.4	10.1	-2.6	-4.1	-0.9
CCN(CC)S(=O)(=O)c1ccc(N=Nc2c(C)[nH]n(C(N)=S)c2=O)cc1	10.5*	-4.6	8.3	-5.0	-0.3	2.5
COc1ccc(Cn2nnnc2C(C(C)C)N2CCN(c3ccccc3OC)CC2)cc1 (stereo unspecified)	11.5*	-6.8	6.3	18.4	1.0	3.5
N=c1c2c(-c3ccccc3)c(-c3ccccc3)oc2ncn1CCN1CCOCC1	-66.3	28.2	-87.0	6.7	x	x
CCn1cnnc1SCC(=O)Nc1ccccc1C(=O)NC1CC1	11.5*	-3.8	11.2*	-1.1	-2.5	0.5
O=C(CSc1nnnn1-c1ccccc1)Nc1ccc(Cl)cc1	14.3*	-1.5	3.6	-1.4	-6.8	-1.7
CN(Cc1cccnc1)C(=O)c1cc(S(=O)(=O)Nc2ccccc2F)ccc1Cl	9.3	2.2	-4.1	-4.2	x	x
Cc1nc(NCc2ccccc2)sc1C(=O)Nc1ccccc1	-1.1	-1.2	4.0	-2.2	x	x
O=C1/C(=C\c2cccs2)SC(=S)N1C1CCS(=O)(=O)C1 (stereo unspecified)	9.8*	0.1	0.2	3.8	-1.0	0.0
CCC(CC)c1nn2c(N)c(/C=C3\C=Nc4ccccc43)c(=O)nc2s1	10.0*	-2.0	3.8	-3.8	-48.4	-46.2
Cc1ccc(NC(=O)COC(=O)c2cc(-c3cccs3)nn2-c2ccccc2)cc1[N+](=O)[O-]	10.7*	-0.6	4.2	6.4	-3.9	-6.2
CCCS(=O)(=O)N1CCC(C(=O)NCCN2CCC(Cc3ccccc3)CC2)CC1	15.4*	-0.3	13.1*	-8.9	-4.9	-5.1
COC(=O)C1=C(C(=O)OC)[C@@H]2N(C)c3ccc(OC)cc3[C@@]23C[C@@H](C(=O)OC)N(C(=O)CC(C)C)C3=N1	9.6*	7.6	7.1	13.6	-4.0	0.9
COC(=O)[C@]12C[C@H](CC(=O)NCc3cccc4ccccc34)C(=O)N(CCc3ccc(OC)c(OC)c3)C1=C[C@H](COCc1ccccc1)O[C@@H]2C	3.6	x	1.6	x	x	x
Cc1nc([N+](=O)[O-])cn1CCCCN1C(=O)c2ccccc2C1=O	10.5*	3.4	1.1	1.1	-0.2	-2.1
O=C(c1ccc2snnc2c1)N1CCN(c2ccccc2)CC1	-1.3	1.7	4.4	-0.8	x	x
COc1cccc(-c2cnc(C(O)c3ccc(C)c(F)c3)[nH]2)c1 (stereo unspecified)	x	-15.5	x	1.0	x	x
O=C(CSc1nncn1-c1ccccc1)Nc1ccc(N2CCOCC2)cc1	9.8*	4.5	1.1	-3.7	-4.2	-2.0
Cc1cnn(C(=O)Cn2nc(C(F)F)c(Br)c2C)c1	-2.9	-4.7	-1.1	-7.1	x	x
O=C(NCC1CCCCC1)c1cc(-c2cc(F)ccc2OCC2CCCO2)n[nH]1 (stereo unspecified)	1.4	2.4	2.1	15.1	x	x
O=C(Nc1ccc(C(O)(C(F)(F)F)C(F)(F)F)cc1)c1c(F)cccc1F	0.8	x	2.3	x	x	x
Cc1cccc(NC(=O)CN(C)S(=O)(=O)c2ccc(Br)cc2)n1	10.2*	4.0	2.5	-4.4	-6.6	-3.9
